# Measured values: PubChem BioAssay (NCI)
# This is part of a sample that, as a whole, favours compounds with a hit. Of some 83,000 tested, about 20% had one in any assay.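 Values shown are percent growth following 48 h exposure of cells in 96-well plates to a single concentration of compound; below 10 was considered active.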 Calls of active or inactive are those of the source.
# Test system: SF-539 CNS
# Assay: NCI-60 one-dose screen, 48 h (100 = growth as untreated, 0 = no growth, -100 = all killed)
# Details: 10 µM unless noted
row,Structure (SMILES),growth
1,COC(=O)[C@@H](Cc1c[nH]c2ccccc12)NC(=O)/C=C/c1ccccc1,-66.8% (active)
2,NNc1ccc(S(N)(=O)=O)cc1,98.6% (inactive)
3,COc1ccc(-c2ccc(-c3ccc(C(=N)N)s3)s2)cc1,-75.5% (active)
4,O=P(O)(O)C(O)(Cc1cccnc1)P(=O)(O)O,101% (inactive)
5,O=C1OC(/C=C/c2ccccc2)=NC/1=C/c1ccccc1[N+](=O)[O-],89.8% (inactive)
6,Cc1cc(Nc2c3ccccc3nc3ccccc23)ccc1NS(C)(=O)=O,15% (inactive)
7,N=C(N)c1ccc(-c2ccc(-c3cccs3)s2)cc1F,-93.9% (active)
8,O=C(Nc1cccc(Cl)c1)Nc1ccccc1Cl,104% (inactive)
9,CCCCCCCCCCCCCC,109% (inactive)
10,Cc1nn(-c2ccccc2)c2nc3c(nc12)C1=NCCN1C(c1ccc(Cl)cc1)N3 (configuration not stated),95.1% (inactive)
11,COc1cc(OC)c(C(=O)/C=C/c2cccc(OC(C)=O)c2)cc1CC=C(C)C,90.6% (inactive)
12,C[N+](C)(C)CCCCCCCCCC[N+](C)(C)C,119% (inactive)
13,Cc1cc2nc(CN)[nH]c2cc1C,106% (inactive)
14,CC(=O)C1CCC2C3CC(C)=C4CC(O)CCC4(C)C3CCC12C (configuration not stated),90.7% (inactive)
15,N=C(N)c1ccc(-c2ccc(-c3ccco3)o2)cc1F,8.28% (active)
16,N#Cc1ccc(-c2ccc(-c3cccs3)o2)cc1F,78.1% (inactive)
17,O=C(Nc1cccc(-n2ccc3c(NC(=O)c4ccccc4)nccc32)c1)c1ccc(Cl)c(Cl)c1,-71.2% (active)
